Data taken from PubChem BioAssay (Tox21).
Where “and” joins values, the source holds several entries; their conditions need not be identical. Equal entries are not always repeated. Records with an inconclusive call do not appear. Where a call stands in place of a potency, no number is given. Some structures have more than one record in an assay (separate samples or runs), and their calls can disagree. Calls of active or inactive are those of the source. Unless noted, calls follow the shape of the full dose curve.

What was measured:
[1] = Nuclear factor erythroid 2-related factor 2/antioxidant responsive element (Nrf2/ARE) small molecule agonists: qHTS cell viability counter screen in human keratinocytes (AID 1919968; active = well fitted curve in the direction sought with a large enough effect in the repeat runs; an effect the other way counts as inactive or inconclusive; also: nearly all actives have a fitted effect of over 55% in size; also: potency is read from the fitted curve at half-maximal effect)
Procedure, shortened: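 Viability counter-screen: KeratinoSens reporter cells, DMSO-delivered compounds, 23 h at 37 C, CellTiter-Fluor fluorescence.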

[2] = target: Gonadotropin-releasing hormone receptor (Homo sapiens) (UniProt P30968); assay: Human gonadotropin-releasing hormone receptor (GnRHR) small molecule agonists, calcium flux assay in GnRHR-HEK293 cells (AID 1920063); also: nearly all actives have a fitted effect of over 35% in size
Gonadotropin-releasing hormone receptor (Homo sapiens), sequence (P30968 whole entry, looked up): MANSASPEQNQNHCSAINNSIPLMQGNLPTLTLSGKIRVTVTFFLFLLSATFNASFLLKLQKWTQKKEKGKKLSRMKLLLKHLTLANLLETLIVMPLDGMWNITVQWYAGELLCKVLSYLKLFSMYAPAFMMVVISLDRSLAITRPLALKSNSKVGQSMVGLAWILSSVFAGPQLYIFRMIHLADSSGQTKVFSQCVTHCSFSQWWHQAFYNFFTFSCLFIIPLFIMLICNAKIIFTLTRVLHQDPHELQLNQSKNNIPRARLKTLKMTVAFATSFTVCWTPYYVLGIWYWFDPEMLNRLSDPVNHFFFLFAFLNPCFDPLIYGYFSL
Procedure, shortened: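 Tox21-format agonist screen using human GnRHR-expressing HEK293 cells and a fluorescent calcium dye; kinetic 3-min fluorescence reading after compound addition, 15-point concentration series run in triplicate.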

[3] = target: KiSS-1 receptor (Homo sapiens) (UniProt Q969F8); assay: Human kisspeptin (KISS1R) small molecule agonists, calcium flux assay in KISS1R-HEK293 cells (AID 1920064; active = well fitted curve in the direction sought with a large enough effect in the repeat runs; an effect the other way counts as inactive or inconclusive)
KiSS-1 receptor (Homo sapiens), sequence (Q969F8 whole entry, looked up): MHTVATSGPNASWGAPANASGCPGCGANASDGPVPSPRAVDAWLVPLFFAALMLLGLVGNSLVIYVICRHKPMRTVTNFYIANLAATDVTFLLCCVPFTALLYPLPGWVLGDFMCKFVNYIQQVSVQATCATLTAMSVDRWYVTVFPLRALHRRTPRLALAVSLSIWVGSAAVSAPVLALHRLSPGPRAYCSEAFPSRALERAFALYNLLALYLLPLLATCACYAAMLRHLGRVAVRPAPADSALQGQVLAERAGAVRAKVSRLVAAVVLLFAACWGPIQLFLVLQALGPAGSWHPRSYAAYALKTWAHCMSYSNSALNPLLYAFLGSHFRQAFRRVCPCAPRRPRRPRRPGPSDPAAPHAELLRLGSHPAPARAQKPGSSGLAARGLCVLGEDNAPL
Procedure, shortened: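 Intracellular calcium mobilization in KISS1R-HEK293 cells was recorded by fluorescence (Ex/Em 480/540) for 3 min following compound addition to cells pre-loaded 1 h with calcium dye.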

[4] = G protein-coupled receptor (GPCR) small molecule agonists, calcium flux assay: HEK293 wild type cell line counter screen (AID 1920065)
Procedure, shortened: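 In this agonist-mode screen, ATP is the positive control and DMSO the vehicle. Cells grow 18 h before a 1 h dye incubation at 37 C; signal is taken at Ex/Em 480/540 over 3 min.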

[5] = p53 small molecule agonists, cell-based qHTS assay with human liver microsomes (AID 1963577);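 also: p53 response element beta-lactamase reporter cells with liver microsomes plus NADPH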
Procedure, shortened: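 16 h, 37 C exposure of p53RE-bla cells to compounds with human liver microsomes and NADPH (0.5 mg/mL final each); detection via LiveBLAzer mixture, 2 h dark at room temperature.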

[6] = p53 small molecule agonists, cell-based qHTS assay with rat liver microsomes (AID 1963578)
Procedure, shortened: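 With rat liver microsomes and NADPH present (0.5 mg/mL final each), p53RE-bla cells are treated with compound for 16 h at 37 C. LiveBLAzer detection mixture is then applied for 2 h at room temperature in the dark.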

[7] = p53 small molecule agonists, cell-based qHTS assay with rat liver microsomes: qHTS cell viability counter screen (AID 1963580); also: nearly all actives have a fitted effect of over 45% in size; also: potency is read from the fitted curve at half-maximal effect
Procedure, shortened: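 Intracellular ATP, by CellTiter-Glo luminescence, defines viability. HCT-116 p53RE-bla cells, 4,000 per well, were compound-treated in the presence of rat liver microsomes and NADPH for 16 h at 37 C.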

[8] = p53 small molecule agonists, cell-based qHTS assay: qHTS cell viability counter screen (AID 1963581); also: nearly all actives have a fitted effect of over 45% in size; also: potency is read from the fitted curve at half-maximal effect
Procedure, shortened: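 Compounds are pinned onto HCT-116 p53RE-bla cells and left 16 h at 37 C. Following the reporter FRET read, ATP is quantified by CellTiter-Glo luminescence after 30 min at room temperature.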

[9] = p53 small molecule agonists, cell-based qHTS assay (AID 1963582; active = well fitted activation curve with a large enough effect in the signal ratio in the repeat runs, not every such curve was filed as active; the % refers to the signal ratio; also: potency is read from the fitted curve at half-maximal effect)
Procedure, shortened: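 Agonist activity was scored from beta-lactamase FRET fluorescence in p53RE-bla cells treated 16 h at 37 C with compounds in DMSO, substrate incubation being 2 h at room temperature.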

[10] = target: 5-hydroxytryptamine receptor 2A (Homo sapiens) (UniProt P28223); assay: 5-hydroxytryptamine receptor 2A (HTR2A) small molecule antagonists, cell-based qHTS assay (AID 1963586); also: nearly all actives have a fitted effect of over 45% in size; also: potency is read from the fitted curve at half-maximal effect
5-hydroxytryptamine receptor 2A (Homo sapiens), sequence (P28223 whole entry, looked up): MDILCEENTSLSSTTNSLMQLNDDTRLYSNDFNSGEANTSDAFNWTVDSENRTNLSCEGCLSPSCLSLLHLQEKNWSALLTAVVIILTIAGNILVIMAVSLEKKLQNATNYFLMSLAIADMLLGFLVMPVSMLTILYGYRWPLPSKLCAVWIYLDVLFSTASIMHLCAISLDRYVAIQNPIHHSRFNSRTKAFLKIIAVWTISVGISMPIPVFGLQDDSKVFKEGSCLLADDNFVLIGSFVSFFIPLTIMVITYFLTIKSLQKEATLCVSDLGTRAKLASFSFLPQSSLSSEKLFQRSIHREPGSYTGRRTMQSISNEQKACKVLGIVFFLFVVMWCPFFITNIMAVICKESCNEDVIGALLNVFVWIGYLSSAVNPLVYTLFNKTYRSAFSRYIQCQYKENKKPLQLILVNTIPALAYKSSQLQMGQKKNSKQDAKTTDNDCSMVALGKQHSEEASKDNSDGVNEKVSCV
Procedure, shortened: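 Antagonist-mode intracellular calcium assay: DOI (4 nM) added after 5 min compound pre-incubation at room temperature to dye-loaded HTR2A-CHO cells. Fluorescence followed for 3 min, sampled every second.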

[11] = target: 5-hydroxytryptamine receptor 2A (Homo sapiens) (UniProt P28223); assay: 5-hydroxytryptamine receptor 2A (HTR2A) small molecule agonists, cell-based qHTS assay (AID 1963587); also: nearly all actives have a fitted effect of over 30% in size; also: potency is read from the fitted curve at half-maximal effect
Procedure, shortened: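 Kinetic calcium-flux fluorescence (2 min, 1 sec intervals) after compound addition in agonist mode. HTR2A-CHO cells were cultured 18 h, then dye-loaded 1 h at 37 C.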

[12] = target: Muscarinic acetylcholine receptor M1 (Homo sapiens) (UniProt P11229); assay: Cholinergic receptor muscarinic 1 (CHRM1) small molecule antagonists, cell-based qHTS assay (AID 1963588); also: nearly all actives have a fitted effect of over 40% in size
Muscarinic acetylcholine receptor M1 (Homo sapiens), sequence (P11229 whole entry, looked up): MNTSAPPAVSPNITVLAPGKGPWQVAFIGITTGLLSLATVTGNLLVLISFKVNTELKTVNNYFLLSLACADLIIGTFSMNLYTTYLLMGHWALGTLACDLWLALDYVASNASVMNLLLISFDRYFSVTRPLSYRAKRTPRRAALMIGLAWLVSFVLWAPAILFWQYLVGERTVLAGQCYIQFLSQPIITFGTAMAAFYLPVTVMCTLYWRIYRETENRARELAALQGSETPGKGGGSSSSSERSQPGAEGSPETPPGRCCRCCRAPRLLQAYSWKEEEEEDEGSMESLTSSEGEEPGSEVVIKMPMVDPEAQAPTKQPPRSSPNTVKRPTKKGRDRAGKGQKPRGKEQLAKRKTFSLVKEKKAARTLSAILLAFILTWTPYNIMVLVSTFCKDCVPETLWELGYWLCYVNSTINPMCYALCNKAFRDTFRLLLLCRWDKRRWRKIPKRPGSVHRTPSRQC
Procedure, shortened: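 CHRM1-CHO calcium-flux assay, antagonist mode. Cells were seeded 18 h, dye-loaded 1 h at 37 C and given compound for 5 min at RT, then acetylcholine was added at 50nM. FDSS fluorescence was read 3 min; 15 concentrations, three runs.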

[13] = target: Muscarinic acetylcholine receptor M1 (Homo sapiens) (UniProt P11229); assay: Cholinergic receptor muscarinic 1 (CHRM1) small molecule agonists, cell-based qHTS assay (AID 1963589); also: nearly all actives have a fitted effect of over 35% in size; also: potency is read from the fitted curve at half-maximal effect
Procedure, shortened: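 Stable CHRM1-CHO cells (human receptor) were incubated 18 h, dye-loaded for 1 h at 37 C and exposed to test compounds for agonist activity, with calcium-dependent fluorescence followed kinetically.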

[14] = cAMP Responsive Elements (CRE) small molecule agonists, cell-based qHTS assay (AID 1963590)
Procedure, shortened: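 FRET-based beta-lactamase readout (LiveBLAzer B/G, 2 h RT) quantified CRE activation in HEK 293T CRE-bla cells after 3 h treatment with DMSO-dissolved compounds.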

[15] = cAMP Responsive Elements (CRE) small molecule antagonists, cell-based qHTS assay (AID 1963591; active = well fitted inhibition curve with a large enough effect in the signal ratio in the repeat runs, not every such curve was filed as active; the % refers to the signal ratio)
Procedure, shortened: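 qHTS in CRE-bla HEK 293T cells: compound in DMSO, then 0.25 uM NKH477 (final), 3 h at 37 °C/5% CO2; beta-lactamase FRET read-out after 2 h substrate incubation.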

[16] = target: Beta-2 adrenergic receptor (Homo sapiens) (UniProt P07550); assay: Adrenergic beta2 receptor (ADRB2) small molecule antagonists, cell-based qHTS assay (AID 1963592); also: series mostly up to about 92 µM; nearly all actives have a fitted effect of over 50% in size
Beta-2 adrenergic receptor (Homo sapiens), sequence (P07550 whole entry, looked up): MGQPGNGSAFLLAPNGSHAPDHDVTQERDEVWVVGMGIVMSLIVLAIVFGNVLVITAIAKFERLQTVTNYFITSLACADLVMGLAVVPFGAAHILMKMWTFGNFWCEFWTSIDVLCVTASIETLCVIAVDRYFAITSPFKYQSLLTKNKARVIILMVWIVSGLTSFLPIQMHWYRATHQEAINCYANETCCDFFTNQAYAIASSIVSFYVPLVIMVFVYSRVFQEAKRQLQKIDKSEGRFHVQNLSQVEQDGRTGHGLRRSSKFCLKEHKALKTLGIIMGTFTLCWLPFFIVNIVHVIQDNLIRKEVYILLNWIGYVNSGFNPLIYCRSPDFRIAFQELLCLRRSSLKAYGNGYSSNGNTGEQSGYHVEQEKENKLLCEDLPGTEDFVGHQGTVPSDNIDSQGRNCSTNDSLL
Procedure, shortened: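 Cells (CHO, stable ADRB2 overexpression) incubated 18-20hr at 37C; compounds added from DMSO; agonist mix (1nM isoproterenol, 100uM IBMX, 25uM Ro-20-1724) added; 0.5hr RT; d2-cAMP and anti-cAMP-cryptate added; 1hr RT; 665/615 nm read.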

[17] = target: Beta-2 adrenergic receptor (Homo sapiens) (UniProt P07550); assay: Adrenergic beta2 receptor (ADRB2) small molecule agonists, cell-based qHTS assay (AID 1963593);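 also: CHO cells stably overexpressing human ADRB2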
Procedure, shortened: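 CHO cells stably over-expressing ADRB2 were plated overnight at 37C, then dosed with compounds plus a stimulation mix containing 100uM IBMX and 25uM Ro-20-1724 for 0.5hr at room temperature. cAMP was measured by HTRF competition, 1hr.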

[18] = target: D(2) dopamine receptor (Homo sapiens) (UniProt P14416); assay: Dopamine D2 receptor (DRD2) small molecule agonists, cell-based qHTS assay (AID 1963594); also: nearly all actives have a fitted effect of over 35% in size
D(2) dopamine receptor (Homo sapiens), sequence (P14416 whole entry, looked up): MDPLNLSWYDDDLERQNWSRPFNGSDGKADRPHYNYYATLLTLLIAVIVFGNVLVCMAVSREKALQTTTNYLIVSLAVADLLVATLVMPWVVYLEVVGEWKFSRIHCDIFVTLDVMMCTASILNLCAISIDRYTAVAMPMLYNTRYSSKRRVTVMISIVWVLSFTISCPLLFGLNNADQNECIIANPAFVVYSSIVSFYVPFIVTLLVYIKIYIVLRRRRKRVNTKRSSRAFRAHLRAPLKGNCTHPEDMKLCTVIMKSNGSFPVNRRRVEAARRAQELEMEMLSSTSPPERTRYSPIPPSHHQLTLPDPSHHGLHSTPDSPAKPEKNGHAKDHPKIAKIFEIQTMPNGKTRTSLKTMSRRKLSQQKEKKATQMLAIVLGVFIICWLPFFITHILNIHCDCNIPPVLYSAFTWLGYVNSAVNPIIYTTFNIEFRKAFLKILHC
Procedure, shortened: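 cAMP accumulation in DRD2-HEK293 cells measured by HTRF after 1 h detection; compounds added 10 min before NKH477 (200nM […]) forskolin-analogue stimulation, 30 min at room temperature, with Ro20-1724 present at 0.1 mM final.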

[19] = target: D(2) dopamine receptor (Homo sapiens) (UniProt P14416); assay: Dopamine D2 receptor (DRD2) small molecule antagonists, cell-based qHTS assay (AID 1963595; active = well fitted inhibition curve with a large enough effect in the signal ratio in the repeat runs, with a control signal flat; the % refers to the signal ratio; also: potency is read from the fitted curve at half-maximal effect)
Procedure, shortened: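 Stable D2 receptor HEK293 line, 24 h after seeding. Compound preincubated 10 min, then quinpirole (12 nM) with forskolin analogue NKH477 (200 nM), 30 min, room temperature. Detection by time-resolved FRET of cAMP.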

[20] = p53 small molecule agonists, cell-based qHTS assay with human liver microsomes: qHTS cell viability counter screen (AID 1963579); also: nearly all actives have a fitted effect of over 45% in size; also: potency is read from the fitted curve at half-maximal effect
Procedure, shortened: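 In this multiplexed counter screen, the reporter plates were subsequently treated with CellTiter-Glo so that cell viability, reflected by luminescence, could be recorded for p53RE-bla cells dosed 16 h with compounds under microsomal activation (HLM and NADPH).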

Compound	Potency [1]	Potency [2]	Potency [3]	Potency [4]	Potency [5]	Potency [6]	Potency [7]	Potency [8]	Potency [9]	Potency [10]	Potency [11]	Potency [12]	Potency [13]	Potency [14]	Potency [15]	Potency [16]	Potency [17]	Potency [18]	Potency [19]	Potency [20]
CCCCc1ncc(/C=C(\Cc2cccs2)C(=O)O)n1Cc1ccc(C(=O)O)cc1	inactive	inactive	inactive	inactive	inactive	inactive	inactive	inactive	inactive	inactive	inactive	inactive	inactive	inactive	inactive	inactive	inactive	inactive	inactive	–
Brc1cc(Br)cc(Br)c1	inactive	inactive	inactive	inactive	inactive	inactive	–	inactive	inactive	inactive	inactive	inactive	inactive	inactive	inactive	inactive	–	inactive	inactive	inactive
O=Nc1ccc(Nc2ccccc2)cc1	27.4 µM (active)	inactive	inactive	inactive	inactive	–	40.8 µM (active)	inactive	43.4 µM (active)	844 nM (active) and 5.3 µM (active)	0.391 µM (active)	inactive	inactive	–	–	–	–	inactive	54.5 µM (active)	inactive and 36.3 µM (active)
COc1c2ccoc2cc2oc(=O)ccc12	inactive	inactive	inactive	inactive	inactive	–	–	inactive	inactive	inactive	inactive	inactive	inactive	inactive	inactive	inactive	inactive	inactive	inactive	inactive
O=C(Oc1ccccc1)c1ccc(O)cc1	inactive	inactive	inactive	inactive	inactive	inactive	–	inactive	inactive	26.7 µM (active) and 13.3 µM (active)	–	inactive	–	inactive	inactive	inactive	–	inactive	inactive	inactive
O=C(c1ccc(OCCN2CCCCC2)cc1)c1c(-c2ccc(O)cc2)sc2cc(O)ccc12	34.4 µM (active) and 30.6 µM (active)	inactive	inactive	inactive	inactive	inactive	inactive	36.4 µM (active) and inactive	inactive	–	–	–	–	–	–	inactive	inactive	–	inactive	45.8 µM (active) and inactive
CCCN[C@H]1CCc2nc(N)sc2C1	inactive	inactive	inactive	inactive	inactive	–	inactive	inactive	inactive	inactive	–	inactive	inactive	inactive	inactive	inactive	inactive	–	inactive	inactive
Nc1cc(S(=O)(=O)O)cc2cc(S(=O)(=O)O)cc(O)c12	inactive	inactive	inactive	inactive	inactive	–	–	inactive	–	inactive	inactive	inactive	inactive	inactive	inactive	inactive	–	–	–	inactive
CCCCCC/C=C/C(=O)OC	inactive	inactive	inactive	inactive	inactive	inactive	–	–	inactive	inactive	inactive	inactive	inactive	–	inactive	inactive	–	inactive	inactive	inactive
CC(C)COC(=O)c1ccccc1O	inactive	inactive	inactive	inactive	inactive	inactive	inactive	inactive	inactive	inactive	–	inactive	inactive	inactive	inactive	inactive	inactive	inactive	inactive	inactive
O=C1CCC(=O)N1	inactive	inactive	inactive	inactive	inactive	inactive	–	inactive	inactive	inactive	inactive	inactive	inactive	–	inactive	inactive	inactive	inactive	inactive	inactive
CCOC(=O)c1ccc(N)cc1	inactive	inactive	inactive	inactive	inactive	inactive	inactive	inactive	inactive	–	–	–	–	inactive	inactive	inactive	inactive	inactive	–	–
c1ccc2c(c1)CCC2	inactive	inactive	inactive	inactive	inactive	inactive	–	inactive	inactive	inactive	inactive	inactive	inactive	inactive	inactive	inactive	inactive	inactive	inactive	inactive
CSc1ccc2c(c1)N(CCC1CCCCN1C)c1ccccc1S2 (stereo not given)	24.2 µM (active) and 26.6 µM (active)	inactive	inactive	inactive	inactive	inactive	40.6 µM (active) and inactive	inactive	–	–	–	–	–	–	–	inactive	inactive	inactive	–	45.6 µM (active) and inactive
O=c1n(CCCN2CCN(c3cccc(Cl)c3)CC2)nc2ccccn12	inactive	inactive	inactive	inactive	inactive	inactive	inactive	inactive	inactive	–	–	–	–	inactive	inactive	inactive	–	inactive	–	inactive
C=CCCCCCCCCCCCC	inactive	inactive	inactive	inactive	inactive	inactive	inactive	inactive	inactive	–	inactive	inactive	0.245 µM (active)	inactive	inactive	inactive	inactive	inactive	inactive	inactive
Cn1c(=O)c2c(ncn2C)n(C)c1=O	inactive	inactive	inactive	inactive	inactive	inactive	inactive	inactive	inactive	–	–	–	–	inactive	inactive	inactive	–	inactive	inactive	–
